NPSR antag: qHTS Assay for Antagonists of the Neuropeptide S Receptor: cAMP Signal Transduction; AID 1461, 2008; 220,000 compounds, 1% hits; Q6W5P4; Potency, µM (titrated, usually from 38.3 µM), inactives show at the top dose activity change, negative = inhibition, hits mostly inhibitors; CHO-NPSR cells, cAMP TR-FRET, antagonist mode; also: potency is read from the fitted curve at half-maximal effect; % is scaled to controls: 0 for no effect and ±100 for the full control effect; nearly all actives have a fitted effect of over 50% in size
PKM2 act: qHTS Assay for Activators of Human Muscle isoform 2 Pyruvate Kinase | Pyruvate kinase PKM (Homo sapiens), P14618 | purified PKM2, Kinase-Glo ATP luminescence, activation; response scale: 0% is enzyme alone, no compound | Potency, µM (doses to about 57.5 µM), without a hit: at the highest dose activation, actives largely listed as activators | 260,000 compounds, 0.34% hits | AID 1631, 2009; also: potency is read from the fitted curve at half-maximal effect; % is scaled to controls: 0 for no effect and ±100 for the full control effect; nearly all actives have a fitted effect of over 55% in size
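Purified hPK-M2 (>95%) run at intermediate activity with 0.1 mM ADP and 0.5 mM PEP in 50 mM imidazole pH 7.2, KCl, MgCl2; 1 h room temperature. ATP formed read by Kinase-Glo luminescence; normalized to uninhibited and no-enzyme controls.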
ClpP mod: qHTS Assay for Activators of ClpP; ATP-dependent Clp protease proteolytic subunit (Bacillus subtilis (strain 168)), P80244; purified B. subtilis ClpP, FRET peptide cleavage, 20 min; Potency, µM (series often up to 57.5 µM), for the others: at the top dose activity change, negative = active; 340,000 compounds, 1.9% hits; AID 651965, 2013; active = well fitted falling curve with a large enough effect; inconclusive = small, poorly fitted or top-dose-only effect; inactive = no such curve, though single readings can be large or run the other way; also: potency is read from the fitted curve at half-maximal effect; the source files actives as falling curves though it sought activators and does not explain the sign; nearly all actives have a fitted effect of over 65% in size
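Buffer: 100 mM Tris/HCl pH8, 100 mM KCl, 0.05% low protease BSA, 2.5% glycerol, 0.01% Tween-20. ClpP 10 microg/mL final; 20 min RT; delta FRET normalized to ADEP and DMSO controls.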
IL2 activator: qHTS of IL-2 Activators | activation, % (series mostly up to about 46 µM) | 360,000 compounds, 0.065% hits | IL-2 activation reporter assay, cell-based qHTS; stimulated with anti-CD3/CD4/CD28 beads; in transgenic mouse T cells; in the data active = activation above about 50%; inconclusive = mostly about 30% to 49%; also: 0% is about no effect
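Unstimulated transgenic mouse T cells; 60-min compound exposure; bead-based TCR/CD4/CD28 stimulation; 18 h culture, 37 degrees C; dual fluorescence (EGFP, DsRed) plate cytometry.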
ClpP inh valid: qHTS Assay for Activators of ClpP: Hit Validation of Inhibitors | purified B. subtilis ClpP, FRET-FV substrate cleavage, 20 min | 470 compounds, 40% hits | AID 743245, 2014 | Potency, µM (series often up to 57.5 µM), without a hit: at the top dose activity change, negative = inhibition, most hits filed as inhibitors | shares compounds with ClpP mod; also: potency is read from the fitted curve at half-maximal effect; % is scaled to controls: 0 for no effect and ±100 for the full control effect; nearly all actives have a fitted effect of over 70% in size
Numbers without * were called inactive; ? = inconclusive; . = no result given; [ ] = another dose, or the depositor's remark. Rows were chosen to be rich in hits. Some 2% of all compounds tested hit in one or more screens of this group. Unless noted, calls follow the shape of the dose curve; as a rule, active = well fitted curve in the direction sought with a large enough effect; inconclusive = small, poorly fitted or top-dose-only effect, or another doubt; inactive = no such curve, though single readings can be large; an effect the other way counts as inactive or inconclusive.

SMILES	NPSR antag	PKM2 act	ClpP mod	IL2 activator	ClpP inh valid
O=C(Nc1sc2c(c1C(=O)NC1CCCCC1)CCC2)c1ccco1	-21.3%[46.1 µM]	-4.1%	110.3%	1.0	?
COc1ccc(NC(=O)Cc2c(O)c3ccccc3[nH]c2=O)cc1	3.9%[46.1 µM]	2.3%	-20.5%	0.2	.
Cn1cnc(S(=O)(=O)N2CCC(C(=O)N3CCN(c4ccccc4F)CC3)CC2)c1	.	.	3.5%	.	.
COc1ccc2oc(=O)c(C(=O)Oc3ccc(NC(C)=O)cc3)cc2c1	-10.2%[46.1 µM]	0.2%	82.0%	-0.7	4.9%
O=C(c1nc2nc(-c3cccs3)cc(C(F)(F)F)n2n1)N1CCN(Cc2ccccc2)CC1	-8.7%[46.1 µM]	0.5%	2.51µM*	0.1	24.3µM*
CCCn1ccnc1SCC(=O)Nc1c(C)n(C)n(-c2ccccc2)c1=O	.	.	-1.4%	0.3	.
CC1CCC(NC(=O)Cn2c(=O)oc3ccccc32)CC1 (stereo not drawn)	.	-2.7%	-3.5%	1.8	.
Cc1cccc(C)c1NC(=O)COC(=O)COc1ccc2c(C)cc(=O)oc2c1	13.9%	-9.6%	80.2%	-1.7	-28.0%
COc1ccc(-c2nc3ccccc3s2)cc1NC(=O)c1ccc(F)cc1	.	.	88.6%	.	21.7µM*
CCOC(=O)c1cc(-c2ccc(F)cc2)n(CCC(=O)NC2CCCCC2)c1C	.	.	5.5%	.	.
CC(=O)Nc1cccc(NC(=O)Nc2ccc(C)c(Cl)c2)c1	1.8%	-1.6%	1.78µM*	-1.6	-0.2%
CCOCc1nnc(NC(=O)c2c(OC)cccc2OC)s1	16.4%[46.1 µM]	8.7%	-9.4%	-0.1	.
O=S(=O)(Nc1cccc(-c2cn3cccnc3n2)c1)c1ccc(F)cc1	-3.0%	-1.0%	3.98µM*	-1.2	24.3µM*
O=C(NCc1ccccc1)C(c1cccc2ccccc12)n1c(=O)c(-c2cc3ccccc3[nH]2)nc2ccccc21 (stereo not drawn)	.	.	41.5%	0.3	5.9%
COc1ccc(S(=O)(=O)N2CCN(S(=O)(=O)c3ccc4c(c3)OCCO4)CC2)cc1C	-10.2%[46.1 µM]	3.55µM*	3.98µM*	1.7	-0.3%
COc1ccc(-c2nc(-c3ccc4c(c3)OCO4)[nH]c2-c2ccc(OC)cc2)cc1	?	-8.4%	10.5%	-0.8	.
COCCN(C(=O)COC(=O)c1cccnc1Cl)c1c(N)n(Cc2ccccc2)c(=O)[nH]c1=O	.	.	1.1%	2.0	.
c1ccc(-c2ccc(-c3cn4c(n3)CCC4)cc2)cc1	-1.3%[46.1 µM]	-4.9%	2.82µM*	3.6	21.7µM*
O=c1[nH]cnc2nn(-c3ccccc3)nc12	-5.2%[46.1 µM]	-10.4%	-9.8%	1.6	.
CCOc1ccc(N2CC(C(=O)Nc3ccc(S(=O)(=O)N4CCCCC4)cc3)CC2=O)cc1 (stereo not drawn)	.	.	7.94µM*	-3.4	-0.9%
CC(C)(C)C(=O)Nc1ccc(-c2nc3ccccc3s2)cc1	.	.	10µM*	.	-0.5%
Clc1ccc(/C=C/c2ccc3ccccc3n2)c(Cl)c1	.	.	-6.3%	.	.
COc1ccccc1C1CC(c2ccco2)=NN1c1ccccc1 (stereo not drawn)	-50.3%	10.1%	3.55µM*	-4.3	27.3µM*
COc1ccc(Cl)cc1C(=O)NNC(=O)COC(=O)CC(NC(C)=O)c1ccccc1 (stereo not drawn)	.	.	-2.3%	1.2	.
COc1cccc(CNC(=O)c2ccc(NC(=O)CC3SC(N4CCCC4)=NC3=O)cc2)c1 (stereo not drawn)	.	.	2.82µM*	-4.2	-0.4%
SMILES	NPSR antag	PKM2 act	ClpP mod	IL2 activator	ClpP inh valid
COC(=O)Nc1c(-c2ccccc2)nc2ccccn12	-7.1%[46.1 µM]	?	7.94µM*	2.5	27.3µM*
CCOc1ccccc1NC(=O)CCc1nc(-c2cccc(C)c2)no1	.	.	-0.8%	.	.
O=c1c2ccccc2nc2n1CCCCN2	-3.6%[46.1 µM]	2.1%	3.98µM*	-0.9	24.3µM*
O=C(Nc1cccc(NC(=O)c2ccc(-c3ccc(Br)cc3)o2)c1)c1ccccc1	-9.4%[46.1 µM]	-2.0%	520.7%	0.8	21.7µM*
CN(C)C(=O)[C@H]1C[C@H]1[C@@H](O)[C@H](CO)NC(=O)[C@H](Cc1ccccc1)NC(=O)OC(C)(C)C	.	1.0%	0.5%	-1.1	.
Cc1onc(-c2ccccc2Cl)c1C(=O)OCC(=O)Nc1cccc(S(=O)(=O)N2CCOCC2)c1	-47.7%	-2.5%	.	5.4	.
COC(=O)C1=C(C(=O)OC)[C@@H]2Nc3ccccc3[C@@]23C[C@@H](C(=O)OC)N(S(=O)(=O)c2ccc(C(F)(F)F)cc2)C3=N1	.	-5.8%[11.5 µM]	.	.	.
Cc1ccn2c(Nc3ccc(C(C)C)cc3)c(-c3ccsc3)nc2c1	.	.	3.98µM*	.	-15.5%
COc1ccc(S(=O)(=O)c2ccc(OC)cc2)cc1	-14.9%[46.1 µM]	?	-0.9%	-0.9	.
COC(=O)c1ccccc1Sc1snnc1C	2.3%	1.3%	.	2.7	.
COc1ccc(-c2cc(C(=O)N(C)CC(=O)Nc3cccc(F)c3)c3ccccc3n2)cc1	.	.	6.31µM*	-4.2	24.3µM*
Cc1cccc(-n2c(=O)[nH]c3c(C(N)=O)nc(CC(C)C)nc32)c1	-13.2%[46.1 µM]	0.1%	10µM*	0.2	4.85µM*
O=[N+]([O-])c1ccc(Sc2ccccn2)nc1	-48.9%	0.8%	.	-1.6	.
CCN(CC)CCNC(=O)C(=O)Nc1cc2c3c(c1)CCN3C(=O)CC2	.	.	-1.7%	-0.7	.
NC(=O)c1ccccc1NC(=O)c1ccc(-c2ccc(Br)cc2)o1	.	.	186.9%	.	17.2µM*
COc1ccccc1C(=O)Nc1cc(-c2cccc(Br)c2)nn1-c1ccccc1	.	.	3.98µM*	.	19.3µM*
Cc1ccc(/C=C2\C(=O)ON=C2c2ccccc2)o1	-9.9%	-3.1%	.	1.5	.
CCOC(=O)Cc1csc(NC(=O)CSc2nccn2C)n1	.	-8.5%	-6.2%	-2.9	.
COc1ccc(S(=O)(=O)N(CC(=O)NCCSCc2ccccc2)c2ccc(C)cc2)cc1	.	.	-0.2%	.	.
CCOc1ccccc1N1CCN(C(=O)CSc2ccc3c(c2)OCCO3)CC1	.	.	-2.0%	0.2	.
Nc1cccc2nsnc12	-2.0%	-1.4%	.	-5.2	.
O=C1CCc2cc(S(=O)(=O)Nc3cccc(Cl)c3)ccc2N1	.	.	.	-0.7	.
CCCCCNC(=O)C(c1ccc(-c2ccccc2)cc1)n1c(=O)c(-c2cc3ccccc3[nH]2)nc2ccccc21 (stereo not drawn)	.	.	48.3%	-0.6	14.1%
COc1nc(-c2ccc(C)cc2)ccc1-c1noc(-c2cccnc2)n1	8.3%[46.1 µM]	-5.2%	?	-0.6	19.3µM*
Cc1cccc(C)c1NC(=O)C(c1cccc2ccccc12)n1c(=O)c(-c2cc3ccccc3[nH]2)nc2ccccc21 (stereo not drawn)	.	.	53.8%	-0.6	8.0%
CCCC1CCC(c2ccc(C(N)=O)cc2)CC1 (stereo not drawn)	-3.6%[46.1 µM]	4.6%	74.2%	-0.1	0.3%
CCN(Cc1ccccc1)C(=O)Cn1c(=O)n(Cc2ccccc2)c(=O)c2c1c1cc(OC)ccc1n2C	.	.	0.708µM*	.	27.3µM*
O=C(NCc1ccccc1)C(c1ccc(C(F)(F)F)cc1)n1c(=O)c(-c2cc3ccccc3[nH]2)nc2ccccc21 (stereo not drawn)	.	.	28.2%	-0.8	-4.7%
